This is an account of results in PubChem BioAssay AID540364 (The Scripps Research Institute Molecular Screening Center, 2011).

SMILES strings stand for the structures. The whole screen tested about 360,000 compounds, of which about 2,000 (0.56%) were called active. Shown is part of a subset that was picked to be rich in actives. Values without a mark were called inactive.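 How the source made its calls: active means activation above the average of all compounds screened plus 3 SD, cutoff fixed separately per campaign (cut at about 7.5% in these data); inactive means the rest.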

The nature of this assay: FXN promoter activators, primary screen, cell-based, luciferase luminescence, HEK293 lucGAA850 (AID 540364).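 Further: 0% = DMSO wells and 100% = 10 µM SAHA wells.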 The settings on record: HEK293 lucGAA850 FXN promoter luciferase reporter, 24 h; at 6 µM; hits give high values; percent of 10 µM SAHA response. (In general: Reporter assays use an easily measured gene product as a stand-in for the process of interest.)
Turning to `COc1ccccc1N(CC(=O)Nc1ccc(C)cc1Cl)S(=O)(=O)c1cccs1`, the activation was 0.98%.

For `O=C(N/N=C\c1cc2c(cc1Cl)OCO2)c1ccc(Br)s1`, the activation was 1.53%.

`CCn1c(NCCc2ccc(OC)c(OC)c2)nc2c1c(=O)n(C)c(=O)n2C`: the activation was -0.8%.

Take `O=C(Nc1ccc2c(c1)OCCO2)c1cnccn1`: the activation was 7.89% (active).

Regarding `COc1ccc(/C=C/C(=O)Nc2ccc(C34CC5CC(CC(O)(C5)C3)C4)cc2)cc1OC`, the activation was 7.97% (active).

In the case of `Cn1c(=O)n(C)c(=O)n(CC(=O)N2CCCCC2)c1=O`, the activation was -1.79%.

`Cn1c(=O)cc(OCCCC(=O)N2CCN(c3ccccn3)CC2)c2ccccc21`: the activation was -3.01%.

Take `CN1CCc2nc(SC(C(=O)O)c3ccccc3)c(C#N)c(-c3cccs3)c2C1` (stereo not given): the activation was 1.01%.

As for `COc1ccc(C#Cc2c(-c3ccc(OC)cc3)oc3ccc(-c4ccc5c(c4)OCO5)cc23)cc1`, the activation is 0.99%.

In the case of `CCC1CO/C(=C(\C(=C(Cl)Cl)N2CCOCC2)[N+](=O)[O-])N1` (stereo not given), the activation is 1.9%.

Regarding `O=C(COc1ccc2ccc(=O)oc2c1)NCC(O)c1ccccc1` (stereo not given), the activation is 1.75%.

On to `Cc1cc(C)n2nc(SCC(N)=O)nc2n1`, for which the activation was 0.08%.

As to `O=C(CSc1cccc2cccnc12)N/N=C/c1cccnc1`, the activation is 15.3% (active).

Consider `CCc1noc(C)c1C(=O)N1CCN(S(=O)(=O)c2cccc(C(F)(F)F)c2)CC1`, for which the activation is -0.49%.

Regarding `COc1ccc(C(C)(O)c2nc(-c3ccc(C)c(C)c3)cs2)cc1` (stereo not given), the activation is 0.79%.

As for `Cc1cc(C(=O)NCCc2ccc(Cl)cc2)c(C)o1`, the activation was 3.56%.

For `COc1ccc(N2C(=O)CNC2=S)cc1`, the activation was -3.02%.

Take `O=C(c1cc(-c2ccc(Cl)cc2)on1)N1CCN(c2ccccc2)CC1`: the activation was 3.73%.

Take `CCc1ccc(N(C(=O)c2csnn2)C(C(=O)NC2CCCCC2)c2ccncc2)cc1` (stereo not given): the activation was 8.57% (active).

Turning to `CN(C)C(=S)N=c1ssc(=S)n1Cc1ccco1`, the activation is 16.1% (active).

For `O=C(NCc1ccco1)c1cc2sccc2n1Cc1ccc(F)cc1`, the activation was 0.82%.

`Nn1cnnc1N/N=C/c1cc([N+](=O)[O-])c(Cl)cc1Cl`: the activation was -1.71%.

As for `COc1ccccc1N1CCN(C(=O)c2cc(-c3ccc(Br)cc3)on2)CC1`, the activation is 17.8% (active).

With `CCOC(=O)c1[nH]c2ccc(C)cc2c1N=C(C)N(C)C`, the activation was 2.12%.

In the case of `CCCN(CCC)CCNC(=O)c1cc2c(C)nc3ccccc3c2o1`, the activation was -0.61%.

Regarding `NC(=O)NCCCC(=O)O`, the activation was 1.1%.

On to `CCOc1ccc(S(=O)(=O)N2CCN(C(=O)c3oc4ccccc4c3C)CC2)cc1`, for which the activation was 1.62%.

Turning to `COC(=O)CCc1sc(Nc2ccc(Br)cc2)nc1-c1ccc(OC)cc1`, the activation is 2.66%.

With `Cc1ccc2cc(/C=N/Nc3ccc(C(=O)O)cc3)c(Cl)nc2c1`, the activation was 8.93% (active).

Turning to `CC1CCc2c(sc3nc4n(c(=O)c23)CCS4)C1` (stereo not given), the activation is 3.94%.

Consider `O=C(NCc1ccccc1)C(c1cccnc1)N(C(=O)c1csnn1)c1ccc(F)cc1` (stereo not given), for which the activation was -0.33%.

With `Cc1ccc(NC(=O)C(CC(=O)O)C2CCCO2)c(C)c1` (stereo not given), the activation is 0.8%.

For `COc1ccc(-c2cc(C(F)(F)F)nc(S(C)(=O)=O)n2)cc1OC`, the activation was 16.9% (active).

Consider `CC(=O)c1ccc(N2CCN(C(=O)C3CCN(S(=O)(=O)c4ccc5c(c4)CC(C)N5C(=O)C4CC4)CC3)CC2)cc1` (stereo not given), for which the activation is 1.92%.

For `CSc1ccc(CN2CCC2(C)C(=O)NCc2ccccc2Br)cc1` (stereo not given), the activation was 0.95%.

Turning to `O=C(Cc1ccc(-n2c(=O)c3sccc3n(Cc3ccc(F)cc3)c2=O)cc1)NCc1ccco1`, the activation is -1.57%.

Take `CN(C(=O)CN1CCN(c2cc(-c3ccc(OCc4ccccc4)cc3)ncn2)CC1)c1ccccc1`: the activation is -2.58%.

On to `Cc1ccc(Nc2nc(-c3ccc(O)cc3O)cs2)nc1`, for which the activation is 2.15%.

Regarding `COc1ccc(C)cc1NC(=O)CSc1nc(SC)ns1`, the activation was -0.57%.

As to `CCOc1cc(S(=O)(=O)NCc2ccc3c(c2)OCO3)ccc1F`, the activation is 1.09%.

Regarding `O=C1COc2c1ccc(O)c2O`, the activation was 1.71%.

`O=C(CN(c1cc(C(F)(F)F)ccc1Cl)S(=O)(=O)c1ccccc1)NCc1cccnc1`: the activation was 8.32% (active).

Take `CC(C)c1ccc(NC2CCCN(C(=O)c3ccncc3)C2)cc1` (stereo not given): the activation is 3.59%.

`CCC(c1nnnn1Cc1ccccc1)N(Cc1cc2cc(OC)ccc2[nH]c1=O)CC1CCCO1` (stereo not given): the activation was 5.86%.

As for `Cn1cc(S(=O)(=O)NC(c2ccccc2)c2ccccc2)c(=O)n(C)c1=O`, the activation is -1.45%.

In the case of `CN1CCCc2cc(C#N)c(=O)[nH]c21`, the activation is -0.22%.

As for `CCOc1cc(/C=C2\SC(N3CCCCC3)=NC2=O)ccc1O`, the activation was 1.52%.

For the compound `CCN(C(=O)COC(=O)C1CCN(S(=O)(=O)c2ccc(C)c(C)c2)CC1)C1CCS(=O)(=O)C1` (stereo not given), the activation was 0.06%.

As to `CC[C@]1(C(=O)OC)[C@H]2C(=O)N(Cc3ccccc3)C(=O)[C@H]2[C@H]2CN=C(SCc3ccc(Cl)cc3)N21`, the activation is 17.8% (active).

On to `Cc1ccccc1N1CC(c2nc3ccccc3[nH]2)CC1=O` (stereo not given), for which the activation is -3.78%.
